Reference: PubChem BioAssay AID1706 (The Scripps Research Institute Molecular Screening Center, 2009)
Screen size: about 290,000 compounds; about 400 (0.14%) were called active. Only a selection was taken, and actives are over-represented in it overall. Unmarked numbers belong to inactive results. No stated cut-off is given here; in the data, active means inhibition above about 12%; inactive means the rest.

Biological target: Replicase polyprotein 1ab (Severe acute respiratory syndrome coronavirus) (UniProt P0C6X7)
Assay: SARS-CoV 3CLpro protease inhibitors, primary screen, biochemical, quenched FRET (AID 1706)
Conditions: recombinant SARS-CoV 3CLpro, quenched FRET peptide cleavage; at 6 µM; stronger effect = higher value

Compound	inhibition
O=C(NCc1ccc(F)cc1)C1CCN(C(=O)Nc2ccc(F)cc2)CC1	5.05%
CN(CC(=O)Nc1cccc(F)c1)CC(=O)Nc1cccc([N+](=O)[O-])c1	0.23%
Cc1cc(C)cc(C(=O)NCCN2CCOCC2)c1	-2.25%
COc1cccc(-c2noc(C3CCCN(C(=O)c4ccc(F)cc4)C3)n2)c1 (centres undefined)	2.89%
CCOC(CNC(=O)C(=O)NCC(c1ccco1)N1CCN(c2ccc(OC)cc2)CC1)OCC (centres undefined)	-3.43%
O=S(=O)(Nc1ccccc1)c1ccc(NS(=O)(=O)c2cccs2)cc1	2.66%
COC(=O)c1cc(NC(=O)Cc2ccccc2[N+](=O)[O-])ccc1Cl	13.9% (active)
CCN(CC(=O)NCC(=O)Nc1cccc(C)c1C)Cc1ccccc1	-2.94%
O=C(O)c1ccc(NC(=O)c2cn(-c3ccccc3)nc2-c2ccc(Cl)cc2)cc1	12.7% (active)
O=C(C1CCC(C(=O)N2CCCC2)CC1)N1CCCC1 (centres undefined)	-3.63%
CC(=O)Nc1ccc(S(=O)(=O)N(C)CC(=O)NCCC2=CCCCC2)cc1	-0.77%
CS(=O)(=O)N(Cc1ccccc1Cl)c1ccc(C(=O)NCc2cccnc2)cc1	1.33%
CC1(C)N=C(c2ccccn2)C(C)(C)N1O	-1.96%
O=c1cc(-c2ccccc2)nc(N2CCCCC2)[nH]1	3.63%
Cc1ccc(CNC(=O)C2(C(F)(F)F)C/C(=C\Cc3ccccc3)CCCO2)o1 (centres undefined)	2.14%
CCOC(=O)c1ccc(-n2c(CCC(=O)O)ccc2-c2ccccc2)cc1	3.33%
O=C(CCc1nnc2ccc(NCc3ccccc3Cl)nn12)NCC1CCN(C2CCCC2)C1 (centres undefined)	2.8%
Cc1c(C(=O)NCCN2CCOCC2)sc2nc(-c3ccc(F)cc3)cn12	3.35%
Cc1cccc(NS(=O)(=O)c2ccc(-c3cnc(C4CC4)o3)cc2)c1	11.2%
CC(C)c1ccc(C2C(C(=O)c3ccco3)=C(O)C(=O)N2CC2CCCO2)cc1 (centres undefined)	-0.41%
COc1cc(/C=C(\C#N)c2nc3ccccc3[nH]2)ccc1O	-3.33%
O=C(CN1CCC(NC(=O)Nc2ccccc2)CC1)Nc1cccc([N+](=O)[O-])c1	-2.45%
Cc1ccc(C(CNC(=O)Nc2ccccc2)N2CCN(C)CC2)cc1 (centres undefined)	-5.22%
CCOC(=O)c1cccc(NC(=O)C2CCN(c3ncnc4c3nc3n4CCCCC3)CC2)c1	6.86%
CCN(CC)S(=O)(=O)c1ccc(Cl)c(C(=O)NCCN2CCOCC2)c1	-0.28%
CSc1ncccc1C(=O)NCc1ccccc1Cl	0.88%
Cc1cc(CNCc2c(C(=O)N(C)Cc3ccccc3)nc3ccccn23)nn1C	-0.39%

Compound	inhibition
CCc1ccc(N(C(=O)c2csnn2)C(C(=O)NC2CCCCC2)c2ccncc2)cc1 (centres undefined)	0.17%
COCCNC(=O)C(c1ccc(C)o1)N(Cc1ccccc1)C(=O)Cn1nnc2ccccc21 (centres undefined)	0.75%
CC(=O)c1cnc(Nc2nc(C)c3cc(C)ccc3n2)nc1C	2.54%
CN1CN(C)c2ccc([N+](=O)[O-])c3cccc1c23	2.09%
O=C(COC(=O)c1cc(=O)[nH]c2ccccc12)Nc1nc(-c2cccc(Br)c2)cs1	2.23%
COc1ccc2cc(CCl)c(Cl)nc2c1	-3.78%
Cc1cccc(-c2noc(CCC(=O)NC3CCCC3)n2)c1	-2.1%
Cc1cc(C)nc(NS(=O)(=O)c2ccc(N/C=C\C(=O)c3cccs3)cc2)n1	6.43%
COc1ccccc1N(C(=O)Cn1nnc2ccccc21)C(C(=O)NCc1ccco1)c1ccc(C)o1 (centres undefined)	20.2% (active)
c1ccc2c(-c3nn4nnnc4c4ccccc34)cccc2c1	-0.16%
C[C@@]12C(=O)N(c3cccc(Br)c3)C(=O)N1[C@H](c1ccc(Cl)cc1)[C@@H]1C(=O)N(C3CCCCC3)C(=O)[C@@H]12	32.5% (active)
COc1ccc(/C=C2\SC(=O)N(CCC(=O)NCCCn3ccnc3)C2=O)cc1	-3.79%
CN1CCN(C(=O)c2ccc(NS(=O)(=O)c3ccccc3)cc2)CC1	-0.96%
Cc1ccccc1-c1nc(CS(=O)(=O)CC(=O)NC(C)c2ccccc2)c(C)o1 (centres undefined)	-0.9%
COc1cccc(NC(=O)CN2CCN(CC(=O)Nc3ccccc3Cl)CC2)c1	-3.69%
COc1ccccc1/C=C/C(=O)NC(=S)N1CCOCC1	2.02%
CCOC(=O)CN(Cc1ccc(OC)c(OC)c1)S(=O)(=O)c1ccc(OC)cc1	4.93%
CCCc1nnc(NC(=O)CCC(=O)NC2CC2)s1	-2.59%
C[C@H](NC(=O)C1CC(=O)N(c2ccc3c(c2)OCCO3)C1)C(=O)N1CCC(C(=O)O)CC1 (some centres undefined)	2.21%
O=C(NC(Cc1ccccc1)C(=O)O)/C(=C\c1ccccc1)NC(=O)c1ccco1 (centres undefined)	1.59%
Cc1ccc(OCC(=O)Nc2ccc(C(=O)O)cc2NC(=O)COc2ccc(C)c(C)c2)cc1C	14.3% (active)
COc1ccc(C(C(=O)NC(C)(C)C)N(C(=O)Cn2nnc3ccccc32)c2ccc(C(C)=O)cc2)cc1O (centres undefined)	3.87%
COc1ccccc1NC(=O)N1CCCC1C(=O)NCc1cccs1 (centres undefined)	-2.73%
C=C(C)COc1ccc(-c2n[nH]c(C)c2-c2ccccc2OC)c(O)c1	11.1%
COc1ccc(NC(C(=O)Nc2cccc(C(C)=O)c2)c2ccccc2)cc1 (centres undefined)	1.08%
CC(=O)N1CCN(C(=O)C2(NC(=O)Nc3ccc(C)cc3)CCCCC2)CC1	-11.2%
CC(C)c1ccc(N(C(=O)c2ccco2)C(C(=O)NC2CCCC2)c2cccnc2)cc1 (centres undefined)	50.8% (active)

Compound	inhibition
CN(C)/N=C/c1cn(-c2ccccc2)nc1-c1cccnc1	9.07%
COC(=O)c1ccc(COC(=O)c2cnc(Cl)c(Cl)c2)cc1	7.32%
COc1ccc(S(=O)(=O)c2c[nH]c(=S)[nH]c2=O)cc1Cl	-1.78%
CCC(C)N1C(=S)SC(C)(C)C1N(O)C(=O)NC1CCCCC1 (centres undefined)	-0.75%
Cc1nn(C)c(C)c1C(C)NC(=O)c1ccc(OC2CCN(Cc3ccccn3)CC2)cc1 (centres undefined)	3.56%
O=C(Nc1ccc(S(=O)(=O)N2CCCCC2)cc1)C1CC(=O)N(c2ccc(F)cc2)C1 (centres undefined)	1.61%
O=C(NCCCN1CCOCC1)C1CCCN(S(=O)(=O)N2CCCCC2)C1 (centres undefined)	0.26%
CCC(C)(C)NC(=O)CN(C(=O)CCC(=O)Nc1nccs1)c1ccc2c(c1)OCO2	-3.34%
CCN1CCN(C(=O)Cn2nc(C)n3c(cc4c(OC)cccc43)c2=O)CC1	-4.38%
Cc1ccc(CS(=O)(=O)CCC(=O)NCc2ccc(F)cc2)cc1	-1.28%
CC(Sc1nnc(CNC(=O)c2ccccc2F)n1C)C(=O)Nc1nccs1 (centres undefined)	-0.59%
Cc1cc(C(=O)CCl)c(C)n1CC1COc2ccccc2O1 (centres undefined)	6.71%
COc1ccc2[nH]cc(/C=C(/C#N)S(=O)(=O)c3ccccc3)c2c1	4.75%
CN(Cc1ccccc1)C(=O)c1cccc(C(=O)N(C)Cc2ccccc2)c1	-1.52%
Cc1cccc(C(=O)Nc2nnc(S(=O)(=O)N3CCCCCC3)s2)c1	0.72%
Cn1nc(-c2ccc(N3CCOCC3)c(NC(=O)c3ccccc3)c2)c2ccccc2c1=O	-4%
Cc1cccc(OCC(=O)Nc2ccc(C(=O)O)cc2NC(=O)COc2cccc(C)c2)c1	6.23%
Cc1cccc[n+]1CC(=O)c1ccccc1	3.16%
CCNS(=O)(=O)c1ccc(NC(=O)Nc2cccc(C(F)(F)F)c2)cc1	-1.22%
CC(C)CCN1CCN(Cc2cn[nH]c2C2CCCCC2)CC1CCO (centres undefined)	1.66%
COc1ccc(Cc2nc3ccc(C(=O)N4CCC(N(C)C)C4)cc3o2)cc1 (centres undefined)	-1.77%
Cc1ccc2c(c1)sc1ncc(NC(=O)c3ccccc3)c(=O)n12	-0.46%
Cc1oc2c(F)c(F)c(F)c(F)c2c1S(=O)(=O)Nc1cccc(C(F)(F)F)c1	17.6% (active)
Cc1cccc(C(=O)Nc2nnc(Cc3c[nH]c4ccccc34)s2)c1	13.4% (active)
CN(CC(=O)N1CCN(c2ccccc2)CC1)S(=O)(=O)c1cccs1	2.74%
